# Entries with a potency or affinity are not part of this list. Active and inactive are the calls of the source. The rule behind the calls is not given here.
# Target: Plasmodium falciparum protein kinase 6 (PK6, PF3D7_1337100) (UniProt Q8IDW1)
# Assay: PfPK6 kinase inhibitors, biochemical, TCAMS library (AID 1159586)
# Settings: recombinant PfPK6, Kinase-Glo ATP depletion luminescence
# Sequence of Plasmodium falciparum protein kinase 6 (PK6, PF3D7_1337100) (Q8IDW1 1-305): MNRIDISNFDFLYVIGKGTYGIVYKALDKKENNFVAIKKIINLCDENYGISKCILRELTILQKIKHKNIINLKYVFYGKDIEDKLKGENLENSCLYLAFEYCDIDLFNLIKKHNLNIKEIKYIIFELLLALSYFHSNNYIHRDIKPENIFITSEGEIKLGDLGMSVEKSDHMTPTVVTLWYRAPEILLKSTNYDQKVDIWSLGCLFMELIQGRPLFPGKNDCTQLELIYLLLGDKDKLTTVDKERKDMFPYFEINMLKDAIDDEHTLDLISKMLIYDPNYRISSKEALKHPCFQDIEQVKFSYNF
row,SMILES,outcome
1,Cc1cccc2[nH]c(-c3cccc(-c4cccc(NC(=O)Cc5ccc[n+]([O-])c5)c4)c3)nc12,inactive
2,c1cc2nc(CCCCc3nc4ccc(C5=N[C@@H]6CCCC[C@@H]6N5)cc4[nH]3)[nH]c2cc1C1=N[C@@H]2CCCC[C@@H]2N1,inactive
3,C=CC[C@@H](C[C@H](O)[C@H](Cc1ccccc1)NC(=O)c1ccc(-c2cccnn2)cc1)C(=O)NC1CCCCC1,inactive
4,COc1ccc(Nc2nc(N/N=C/c3cc(Br)c(O)cc3O)nc(Nc3ccc([N+](=O)[O-])cc3)n2)cc1,inactive
5,COc1cc(/C=N/Nc2ccnc3cc(Cl)ccc23)ccc1O,inactive
6,CCn1c(/C=C/c2cc(Br)ccc2O)nc2ccccc2c1=O,inactive
7,c1cc2nc(CCCCCc3nc4ccc(C5=N[C@H]6CCCC[C@H]6N5)cc4[nH]3)[nH]c2cc1C1=N[C@H]2CCCC[C@H]2N1,inactive
8,C=CC[C@@H](C[C@H](O)[C@H](Cc1ccccc1)NC(=O)c1ccc(-n2cccn2)cc1)C(=O)NC1CCCCC1,inactive
9,C/C(=N\NC(N)=O)C1=C(O)C(c2ccccc2)N(C2CCCCC2)C1=O (configuration not stated),inactive
10,O/N=C1\CCc2cc(-c3nc(-c4ccc(OCCN5CCCCC5)cc4)[nH]c3-c3ccncc3)ccc21,inactive
11,O/N=C1\CCc2cc(-c3cc(-c4ccc(OC5CCNCC5)cc4)oc3-c3ccncc3)ccc21,inactive
12,Nc1ccc(-c2nc3cc(C4=N[C@@H]5CCCC[C@@H]5N4)ccc3o2)cc1[N+](=O)[O-],inactive
13,Nc1cc(/C=C/c2ccc(O)cc2)nc2ccccc12,inactive
14,O=[N+]([O-])c1ccc(-c2nc3ccc(C4=N[C@@H]5CCCC[C@@H]5N4)cc3[nH]2)cc1,inactive
15,CC(C)C[C@H](C(=O)N[C@H](C(=O)Nc1nccs1)C(C)(C)C)[C@H](CCC(F)(F)F)N(O)C=O,inactive
16,Cc1cc(C)c2c(c1)/C(=N/O)CCN2,inactive
17,CN(C)C[C@H](O)[C@H](c1ccccc1)c1ccc(Cl)cc1,inactive
18,CC1CCC(C[C@H](C(=O)N[C@@H](CCC(=O)N2CCCCC2)C(=O)Nc2nccs2)[C@H](C(C)C)N(O)C=O)CC1 (some centres not stated),inactive
19,CCC[C@@H]([C@H](CC(C)C)C(=O)N[C@@H](CCCN=C(N)NS(C)(=O)=O)C(=O)Nc1nccs1)N(O)C=O,inactive

row,SMILES,outcome
1,C[C@@H]([C@H](CCCc1ccc(Cl)cc1)C(=O)N[C@H](C(=O)Nc1cccnc1)C(C)(C)C)N(O)C=O,inactive
2,COc1cc(/C=C(\C2=NC(=O)CS2)c2nc3cccnc3n2C)ccc1O,inactive
3,O=C(Cc1ccc[n+]([O-])c1)Nc1cccc(-c2cccc(-c3nc4ccc(F)cc4[nH]3)c2)c1,inactive
4,CC[C@H](C)[C@H](NC(=O)[C@@H](CC1CCCCC1)[C@H](CC)N(O)C=O)C(=O)Nc1ccccn1,inactive
5,Cc1cc(-c2cc(-c3ccc(OCCN(C)C)cc3)[nH]c2-c2ccc3c(c2)CC/C3=N\O)ccn1,inactive
6,O=C(N/C=N/c1cc([N+](=O)[O-])c(-c2cccnc2)n1-c1ccc(O)cc1)c1ccccc1,inactive
7,Oc1ccc2ccccc2c1/C=N/Nc1nc(Nc2ccccc2)nc(Nc2ccccc2)n1,inactive
8,Oc1ccc2ccccc2c1/C=N/Nc1nc(Nc2ccccc2)nc(N2CCOCC2)n1,inactive
9,O/N=C1\CCc2cc(-c3nc(-c4cccc(OCCNCc5ccc(F)cc5)c4)[nH]c3-c3ccncc3)ccc21,inactive
10,COc1ccc(C2=[N+]([O-])c3ccccc3C2=O)cc1,inactive
11,CCC[C@@H]([C@H](CC(C)C)C(=O)N[C@@H](CCCCNC(=O)OCc1ccccc1)C(=O)Nc1ncccn1)N(O)C=O,inactive
12,CCC[C@@H]([C@H](CC1CCCCC1)C(=O)N[C@H](C(=O)Nc1ccccn1)[C@H](C)CC)N(O)C=O,inactive
13,CO[C@H](C)[C@H](NC(=O)[C@@H](CC(C)C)[C@H](CCC(F)(F)F)N(O)C=O)C(=O)Nc1nccs1,inactive
14,CCCO[C@H](C(=O)OC)[C@H](CC1Cc2ccccc2C1)C(=O)NCCC1=CCCCC1,inactive
15,CC[C@@H]([C@H](CC(C)C)C(=O)N[C@@H](CCCCNC(=O)OCc1ccccc1)C(=O)Nc1ccccn1)N(O)C=O,inactive
16,Cc1cccc2[nH]c(-c3cccc(-c4ccc(NC(=O)Cc5ccc[n+]([O-])c5)cc4)c3)nc12,inactive
17,O=C(N/N=C/c1nc2ccccc2[nH]1)c1cccc([N+](=O)[O-])c1,inactive
18,COc1cc(-c2nc(-c3ccc4c(c3)CC/C4=N\O)c(-c3ccncc3)[nH]2)ccc1OCCN1CCCCC1,inactive
